# Screens: PubChem BioAssay, National Center for Advancing Translational Sciences (NCATS)
# USP1 inh = USP1/UAF1 (human) deubiquitinase inhibition. O94782. AID 743255. actives 0.23% (n = 390,000). recombinant USP1/UAF1, Ub-Rhodamine cleavage fluorescence. Potency, µM (top dose mostly 57.1 µM), for inactives: at the highest dose activity change, negative = inhibition, hits mostly inhibitors; active means well fitted inhibition curve with a large enough effect; inconclusive means small, poorly fitted or top-dose-only effect; inactive means no such curve, though single readings can be large or run the other way; further: potency means the concentration at half of the fitted maximal effect; nearly all actives have a fitted effect of over 60% in size
# Target sequence (O94782 whole entry, looked up): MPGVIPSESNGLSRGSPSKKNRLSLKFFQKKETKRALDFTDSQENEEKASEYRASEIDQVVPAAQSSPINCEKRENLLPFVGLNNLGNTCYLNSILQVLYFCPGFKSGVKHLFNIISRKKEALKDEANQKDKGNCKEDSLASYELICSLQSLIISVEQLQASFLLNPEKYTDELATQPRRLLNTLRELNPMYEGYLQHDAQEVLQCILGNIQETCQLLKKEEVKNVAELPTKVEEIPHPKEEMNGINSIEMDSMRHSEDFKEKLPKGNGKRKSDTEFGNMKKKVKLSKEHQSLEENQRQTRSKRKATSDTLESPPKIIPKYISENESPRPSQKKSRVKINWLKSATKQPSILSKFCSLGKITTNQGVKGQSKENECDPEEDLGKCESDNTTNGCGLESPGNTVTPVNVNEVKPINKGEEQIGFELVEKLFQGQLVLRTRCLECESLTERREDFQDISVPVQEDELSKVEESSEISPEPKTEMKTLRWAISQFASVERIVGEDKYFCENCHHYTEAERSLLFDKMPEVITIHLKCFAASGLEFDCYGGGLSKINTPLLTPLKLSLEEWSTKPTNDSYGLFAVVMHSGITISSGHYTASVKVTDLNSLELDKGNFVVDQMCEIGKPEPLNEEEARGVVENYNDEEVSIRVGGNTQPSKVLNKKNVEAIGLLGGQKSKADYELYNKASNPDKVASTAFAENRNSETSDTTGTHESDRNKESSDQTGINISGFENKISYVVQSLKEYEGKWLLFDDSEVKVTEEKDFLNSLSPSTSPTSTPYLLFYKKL
#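 USP1/UAF1 complex (1 nM) preincubated 15 min at room temperature with compound, then Ub-Rho substrate (150 nM final) added. Kinetic fluorescence at 480/540 nm over 6 reads at 60 s intervals; 50 mM HEPES pH 7.8, 0.5 mM EDTA, 0.1 mg/ml BSA, 1 mM TCEP, 0.01% Tween-20.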
# KCNH2 WT inh = KCNH2 (human, wildtype) channel inhibition; actives 0.37% (n = 340,000); Q12809; activity change, % at 1.84 µM; AID 720551; U2OS, BacMam KCNH2, thallium flux FluxOr; hits give low values;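 active means maximum activity change below -70%; inconclusive means maximum activity change between -70% and -50%; inactive means maximum activity change above -50%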
#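 U2OS cells were transduced with wild-type KCNH2 virus (2.03 x 10^8 / mL) for 4 h at room temperature, then cultured overnight at 37 C. Thallium flux was read with FluxOr dye. Rate constants were normalized to DMSO controls.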
# Giardia kill = kills Giardia lamblia; activity change, % at 7.66 µM, hits read low; Giardia lamblia trophozoite viability; actives 0.15% (n = 340,000); in the data active means activity change below about -80%; inconclusive means between about -30% and that limit;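 further: parasites exposed to compound for two days anaerobically before the ATP read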
#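 Anaerobic 48 hrs incubation at 37 deg C of 100 trophozoites/well with test compounds; ATPLite 1-Step luminescence, 15-30 min RT, reports cellular ATP as viability.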
# KCNH2 3.1 block = KCNH2 3.1 (human) potassium channel inhibition | U2OS KCNH2 3.1, thallium flux FluxOr; hits give low values | activity change, % (tested at about 1.8 µM) | actives 0.95% (n = 340,000) | AID 720553;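 active means maximum activity change below -70%; inconclusive means maximum activity change from -70% to -50%; inactive means maximum activity change above -50%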;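 further: thallium influx rate constant from kinetic fluorescence after stimulation buffer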
#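 Steps: virus added to U2OS suspension (4 h, RT, dark); medium with 10% FBS added, cells plated, 37 C overnight; FluxOr/Red40 loading buffer 45 min RT; stimulation buffer, 2 min kinetic read; rate constant normalized.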
# FBPA coupling cs = counter-screen for Giardia aldolase inhibitors: coupling enzyme system; coupling enzyme system counterscreen, AmpLite Red fluorescence; activity change, negative = inhibition, % at 58.2 µM, hits read low; actives 0.67% (n = 290,000); in the data active means activity change below about -30%
#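 Fluorescence at 525 nm excitation and 598 nm emission measured inhibition of the coupled detection system without aldolase. Compounds (at 57.5 uM final) were preincubated 10 min at room temperature with coupling enzyme reagent before a 20 min substrate/AmpLite Red step.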
# The depositor's hits bear a star; ? = inconclusive; · = no result shown. The list is not random: actives were taken first. Their share in the collection is about 1.7%. On the % scale 0 is the no-effect control and ±100 the full control effect.
SMILES,USP1 inh,KCNH2 WT inh,Giardia kill,KCNH2 3.1 block,FBPA coupling cs
Cc1ccc(SC[C@H](CC(C)C)N2CCN(CCc3ccccc3)CCC2=O)cc1,?,·,-13.1,·,-2.2
CCc1ccc(-c2cc(-c3n[nH]c(=S)n3CC)c3ccccc3n2)cc1,·,·,·,·,0.4
CC(C)(C)c1ccc(CN2C3=NCCCN3c3ccccc32)cc1,-2.5%,11.0,3.3,-79.7*,4.3
CCOc1ccc(C(=O)Nc2ccc(-c3nc4ccccc4[nH]3)cc2)cc1[N+](=O)[O-],?,-18.6,-4.8,-70.6*,0.8
COc1cccc(C(=O)NC(=NCCc2c[nH]c3ccc(OC)cc23)Nc2nc(C)cc(C)n2)c1,-13.1%,·,·,·,·
O=C(Nc1nnc(Cc2ccc(Cl)cc2)s1)C1CCN(C(=O)c2ccco2)CC1,·,·,-25.4,·,·
CC(C)c1nc(C(N)=O)c2[nH]c(=O)n(-c3ccc(F)cc3)c2n1,-20.7%,-15.7,-28.0,2.5,4.1
N#Cc1c(C(F)(F)F)cc(C2CC2)nc1N1CCCC1,-8.9%,-5.1,-8.7,5.3,-33.9*
CCOc1ccc(/C=C2/SC(=O)NC2=S)cc1,-20.4%,-16.1,15.7,-93.7*,6.2
O=C(NCCCn1ccnc1)C(Cc1ccc([N+](=O)[O-])cc1)N1C(=O)c2ccccc2C1=O (configuration not stated),5.3%,-119.1*,-3.1,-87.7*,0.8
CSC1=NSC2=NC(=O)/C(=C/c3coc4ccc(O)cc4c3=O)C(=N)N12,22.4µM*,-9.0,14.7,·,-1.5
CC(C)C[C@H]1CNC(=S)N1CC1CCN(CCCC2CCCCC2)CC1,-11.2%,4.6,-26.9,-71.7*,·
Cc1ccc(CNC(=O)Cn2c(=O)ccc3cc(S(=O)(=O)N4CCC(C)CC4)ccc32)cc1,-25.0%,·,·,·,·
N#CCc1nn2c3c(cnc2c1C#N)C(=O)CCC3,?,-2.3,5.9,-2.9,-32.5*
CCc1ccc(NC(=O)c2oc3c(c2C)-c2[nH]ncc2CC3)cc1,-34.3%,·,·,·,·
Cc1ccccc1-c1nc(Nc2ccncc2)c2ccccc2n1,·,·,·,·,4.2
O=C(CCS(=O)(=O)c1ccccc1)Nc1ncc([N+](=O)[O-])s1,-6.4%,-8.4,-80.7*,-0.8,4.1
Cc1cc(C)n(-c2cc(N3CCN(S(=O)(=O)c4ccc(Br)cc4)CC3)ccc2[N+](=O)[O-])n1,-9.0%,-1.8,1.4,-81.4*,-2.3
COc1cc(OC)c(OC)cc1CN1CCN(Cc2cccn2C)CC1,-26.1%,-121.8*,0.6,10.4,-9.8
COc1ccc(CNC(=O)C2CCN(C(=O)c3cccc(Cl)c3)CC2)cc1,-8.1%,-8.4,-1.7,5.3,-1.8
c1cc(CNc2ccc3c(c2)OCO3)ccn1,?,25.1,1.6,7.1,-10.5
COC(=O)C1=C(C)OC(N)=C(C#N)C1c1cc(OC)c(OCC(N)=O)cc1Cl (configuration not stated),-13.4%,-16.8,1.6,-5.1,-30.5*
CCCCNC(=O)c1nn(-c2ccc(C)cc2)c(=O)c2c1c1ccccc1n2C,-16.5%,·,·,·,·
Cc1[nH][nH]c(=O)c1C(c1ccc(-c2ccc(Cl)cc2Cl)o1)c1c(C)[nH][nH]c1=O,·,·,·,·,-57.9*
CCOc1cc(Cl)c(S(=O)(=O)n2cc(C)nc2CC)cc1Cl,-11.3%,·,·,·,·
SMILES,USP1 inh,KCNH2 WT inh,Giardia kill,KCNH2 3.1 block,FBPA coupling cs
Cc1ccc(S(=O)(=O)O/N=C2\CCCc3ccccc32)cc1,-12.9%,0.4,-14.1,-19.1,-12.3
Cc1ccc(NC(=O)CSc2ccccc2)cc1S(=O)(=O)N1CCCCC1,-13.5%,-1.3,-4.0,-4.0,·
CN(C)c1oc(-c2ccccc2Cl)nc1C#N,-13.5%,-8.8,5.5,-17.6,2.6
CC(=O)C(C(C)=O)C1(O)C(=O)c2ccccc2C1=O,7.94µM*,38.8,4.2,-0.7,-30.5*
COc1ccc(C[C@H]2CN3C(=NC[C@@H]3C(C)C)N2CCNC(=O)CCC2CCCCC2)cc1,-21.8%,-18.2,-19.9,15.1,-1.6
Cc1ccc(NC(=O)c2sc3ncnc(N4CCN(c5ccccn5)CC4)c3c2C)c(C)c1,-23.2%,-73.0*,4.4,-114.4*,-1.7
COCCNC(=S)Nc1ccc2nsnc2c1,-11.7%,7.3,10.9,4.6,-43.0*
